Pf growth 96h = Primary qHTS for delayed death inhibitors of the malarial parasite plastid, 96 hour incubation | Potency, µM (titrated, usually from 28.7 µM), usual class: inhibitors | 320,000 tested, 6.9% active | P. falciparum luciferase reporter growth, 96 h
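Plates of compound plus infected erythrocytes (2% hematocrit, 0.05% parasitemia final) incubate 96 hours, 37 C, 5% CO2. Detection reagent added; reduced luminescence from the parasites' luciferase reporter flags inhibition.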
Pf growth 48h = Primary qHTS for delayed death inhibitors of the malarial parasite plastid, 48 hour incubation; P. falciparum luciferase growth in erythrocytes, 48 h; Potency, µM (titrated, usually from 28.7 µM), actives largely listed as inhibitors; 310,000 tested, 5.9% active; AID 504832, 2011
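Here the parasites carry a stable luciferase gene and grow inside erythrocytes in Albumax-based RPMI medium with compound for one erythrocytic cycle. Activity is scored as loss of luminescent signal.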
HCMV antiviral = qHTS Assay for inhibitors of the human cytomegalovirus (HCMV). HFF cells, HCMV-luciferase reporter, 72 h; hits give low values. activity change, negative = inhibition, % at 57.5 µM. 410,000 tested, 4.5% active; in the data active = activity change below about -60%; inconclusive = no clear call, values can overlap the other calls; inactive = above about -39%
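Luciferase read-out from HCMV-luciferase-infected HFFs (MOI 1 PFU/cell) 72 h post infection at 37C; compounds added after 16 h cell attachment; activity normalized between buffer-only basal and Salinomycin (10uM) inhibitor controls.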
Shiga toxin inh = A qHTS for Small Molecule Inhibitors of Shiga Toxin; AID 2315, 2010; Vero cells, Shiga toxin protein synthesis inhibition reporter; inhibition, % at 38.7 µM; 290,000 tested, 9.2% active; in the data active = inhibition mostly above about 28%, no sharp cut-off; inactive = mostly below about 43%
CHX counter = Cycloheximide Counterscreen for Small Molecule Inhibitors of Shiga Toxin. cell reporter, cycloheximide protein synthesis inhibition counterscreen. AID 2314, 2010. 300,000 tested, 12% active. max response, %; in the data active = max response mostly above about 13%, no sharp cut-off; inactive = mostly below about 14%; also: read at 38.3 µM for the half of the compounds with a filed dose
Hits are given with their value; i = inactive; ? = inconclusive; nt = no result given; + = active, no number. A selection: hits, their analogues and other compounds. The true share with any hit is near 20%. Unless noted, calls follow the shape of the dose curve; as a rule, active = well fitted inhibition curve with a large enough effect; inconclusive = small, poorly fitted or top-dose-only effect, or another doubt; inactive = no such curve, though single readings can be large or run the other way.

SMILES	Pf growth 96h	Pf growth 48h	HCMV antiviral	Shiga toxin inh	CHX counter
Cc1cccc(N2CCN(C(=O)c3ccc4c(c3)N(Cc3cccc(Cl)c3)C(=O)c3ccccc3S4=O)CC2)c1C (centres undefined)	nt	nt	i	nt	nt
CCC(CO)NCc1cc(OC)c(OCC(=O)NCCc2ccccc2)cc1Br (centres undefined)	4.1µM	?	i	i	i
COc1ccccc1N1CCN(CC(=O)c2c(C)n(C)c3ccccc23)CC1	?	?	i	i	i
C[C@@H](CN1C2=NC[C@H](C)N2C[C@H]1Cc1ccc(O)cc1)NC(=O)CCC1CCCCC1	?	i	i	i	i
COc1cc(CNC(=O)c2cnc(SC)nc2-c2ccccc2)cc(OC)c1OC	nt	nt	i	nt	nt
CSc1nnc(C)c(=O)n1COC(=O)/C=C/c1ccc2c(c1)OCO2	i	i	i	i	i
Cc1ccc(NC(=O)Cn2c(/C=C/c3ccccc3)nc3ccccc32)cc1C	i	?	i	i	18
CCOc1ccc(CCNC(=O)Cn2c(-c3cccs3)cc3ccccc32)cc1	nt	nt	i	nt	nt
COc1ccc(CNC(=O)c2nc(SC(C)C)ncc2Cl)cc1	nt	nt	i	nt	nt
Cc1cccc(C)c1OCc1cc(C(=O)N(C)Cc2nc3ccccc3[nH]2)no1	i	i	i	i	i
Cc1cc(C)c(NC(=O)CSc2nccn2C)c(C)c1	0.0738µM	i	i	i	i
Cc1cc(C)nc(SCc2ccc(F)cc2)n1	i	i	i	i	i
Cc1cc(C(=O)NC(=S)Nc2cccc(NC(=O)C(C)C)c2)ccc1[N+](=O)[O-]	i	i	i	i	36
CCC(C(=O)OC)n1nnc2sc(-c3ccccc3)cc2c1=O (centres undefined)	nt	nt	i	nt	nt
CC1(C(=O)NC2CCCCC2)CCC(=O)N1Cc1cccnc1 (centres undefined)	i	i	-82	i	i
Cc1cccc(N2CCN(C(=O)Cn3ncc4c([nH]c5ccccc54)c3=O)CC2C)c1 (centres undefined)	nt	nt	i	nt	nt
Nc1nnc(SCC(=O)OCC(=O)NC2CCCCC2)s1	i	i	i	i	i
COc1ccc2c(c1)N(C[C@H](C)CN(C)C)c1ccccc1S2	nt	nt	i	nt	nt
COc1ccccc1NC(=O)COc1ccccc1	i	nt	i	i	17
CC[n+]1c(/C=C/c2ccc(N(C)C)cc2)ccc2ccccc21	0.415µM	0.657µM	nt	+	24.1
CCCCCC(=O)N1C[C@@H](n2cc(COC(=O)c3ccccc3)nn2)[C@H](O)C[C@@H]1c1ccc(OC)cc1	nt	nt	i	nt	nt
CCOC(=O)c1ccc(NC2(c3ccccc3)C(=O)c3ccccc3C2=O)cc1	nt	nt	i	nt	nt
COc1cccc(/C=C/c2nc3c(cnn3-c3ccccc3)c(=O)[nH]2)c1	i	i	?	i	15
CCc1c(O)nc(SCC(=O)Nc2ccc(Cl)cc2)n(-c2ccccc2)c1=O	nt	nt	i	nt	nt
O=C(/C=C/c1ccccc1F)c1ccoc1	i	i	i	123	26
SMILES	Pf growth 96h	Pf growth 48h	HCMV antiviral	Shiga toxin inh	CHX counter
CCN(CC)CCCN1C=C2C(=O)C(C)(OC(=O)C3CCCC3)C(=O)C=C2C=C1c1ccsc1 (centres undefined)	?	10.4µM	i	i	i
CCOc1ccc(Oc2ccccc2NC(=O)CCc2nc3ccccc3c(=O)[nH]2)cc1	nt	nt	i	nt	nt
Cc1ccc(-n2nc3c(c2NC(=O)c2ccc4c(c2)OCO4)CS(=O)(=O)C3)c(C)c1	12µM	i	i	i	i
CCN(CC)C1CCN(C(=O)c2cc(COc3ccccc3SC)on2)C1 (centres undefined)	i	i	i	i	i
Cc1ccc(NC(=O)c2cc3ccccc3oc2=N)cc1	i	i	i	147	77
COc1ccc(-c2cnnc(N/N=C/c3ccc(C)o3)n2)cc1	4.1µM	?	?	i	i
O=C(C1CCN(c2nnc(N3CCCC3=O)s2)CC1)N1CCN(c2cccc(C(F)(F)F)c2)CC1	i	?	-79.1	i	i
COc1cc(OC)c(OC)cc1/C=C1\SC(N2CCCCC2)=NC1=O	?	?	i	i	i
CC(C)Sc1nc(SCC(=O)O)c2c3c(sc2n1)COC(C)(C)C3	?	?	i	54	43
O=C(CSc1ncccc1C(=O)Oc1ccccc1Cl)Nc1ccc(C(F)(F)F)cc1Cl	nt	nt	i	nt	nt
CCOC(=O)[C@@H]1[C@H]2COc3ccccc3[C@@H]2N2C(=O)N(c3cccc(Cl)c3)C(=O)[C@@]12C	10µM	i	i	i	i
Cc1cc[n+](-c2nc3ccccc3nc2[N-]S(=O)(=O)c2cccs2)cc1C	i	i	i	i	i
COc1ccccc1Nc1nc(N)nc(CN2CC(C)CC(C)C2)n1 (centres undefined)	?	i	i	i	i
O=C(C[C@@H]1C/C=C\C[C@@H](Cc2ccc(F)cc2)C(=O)OC[C@@H]2CCCN2C1=O)NCCO	nt	nt	i	nt	nt

Screening results: PubChem BioAssay, National Center for Advancing Translational Sciences (NCATS)
